Our source for the growth values is PubChem BioAssay (NCI).

Holding throughout (test): NCI-60 one-dose screen, 48 h (100 = growth as untreated, 0 = no growth, -100 = all killed)
Common to all, as to conditions: 10 µM unless noted

Experiment [1] relates to SR leukemia.
Experiment [2] has as its system OVCAR-8 ovarian.
In experiment [3] the test system is OVCAR-5 ovarian.
Experiment [4] concerns OVCAR-4 ovarian.
Experiment [5] deals with IGROV1 ovarian.
Experiment [6] deals with OVCAR-3 ovarian.
Experiment [7] deals with HS 578T breast.
In experiment [8] the test system is NCI/ADR-RES ovarian.
In experiment [9] the test system is T-47D breast.
The subject of experiment [10] is BT-549 breast.
The subject of experiment [11] is MDA-MB-435 melanoma.
Experiment [12] has as its system SW-620 colon.
For experiment [13], the system named is MCF7 breast.
The test system of experiment [14] is HCT-116 colon.
Experiment [15] relates to HCC-2998 colon.
The subject of experiment [16] is KM12 colon.
The test system of experiment [17] is RPMI-8226 leukemia.
Experiment [18] deals with SK-OV-3 ovarian.

Where “and” joins values, the source holds several entries; their conditions need not be identical. Equal entries are not always repeated. About 83,000 compounds went through this panel and 20% of them were active in at least one assay; those are over-represented in the sample as a whole.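 A percent growth of 40 corresponds to 60% growth inhibition; 0 means no net growth; -100 means all cells died. Active threshold: below 10.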 Some structures have more than one record in an assay (separate samples or runs), and their calls can disagree. Calls of active or inactive are those of the source.

For the compound `CCN(CC)CCNc1ccc(C)c2sc3ccccc3c(=O)c12` (tested in a mixture with another compound), the growth in experiment [1] was 8.47% (active) and 20% (inactive); in experiment [2] it was 23.7% (inactive) and 32.3% (inactive); in experiment [3], 48.8% (inactive) and 51.6% (inactive); in [4], 40.7% (inactive) and 53.3% (inactive); in experiment [5] it was -29.6% (active) and 3.62% (active); in experiment [6], 58.9% (inactive) and 62.8% (inactive). The growth in [7] is 122% (inactive) and 81.6% (inactive); in experiment [8], 43.1% (inactive) and 43% (inactive); in experiment [9], 41% (inactive) and 31.5% (inactive); in experiment [10], 46.4% (inactive) and 79.4% (inactive); in experiment [11], 23.9% (inactive) and 28.2% (inactive); in [12], 24% (inactive) and 20.5% (inactive). Besides, the growth in [13] is 12.2% (inactive) and 5.61% (active); in experiment [14], 19.4% (inactive) and 19.9% (inactive); in [15], 24.6% (inactive) and 20.5% (inactive); in experiment [16] it was 32.9% (inactive) and 23.9% (inactive).
On to `CC(C)Cc1ccc(C(C)C(=O)NCc2ccc(Cn3c(=O)sn(CCCCl)c3=O)cc2)cc1` (centres undefined), for which the growth was 99.8% (inactive) and -30.9% (active) in [17]; 94.5% (inactive) and -3.85% (active) in experiment [2]; 105% (inactive) and -52.9% (active) in experiment [3]; 79.8% (inactive) and -94.2% (active) in experiment [4]; 107% (inactive) and 69.5% (inactive) in [18]; 99.3% (inactive) and -79.1% (active) in [5]. For the same compound, the growth was 98.2% (inactive) and -83.4% (active) in [6]; 106% (inactive) and -11% (active) in experiment [7]; 99.4% (inactive) and -32.1% (active) in experiment [8]; 57% (inactive) and -46.4% (active) in experiment [9]; 92.3% (inactive) and -67.8% (active) in experiment [10]; 101% (inactive) and -83.6% (active) in experiment [11]. For the same compound, the growth in experiment [12] is 87.3% (inactive) and -72.3% (active); in [13] it was 57.3% (inactive) and -31.3% (active); in experiment [14], 92.4% (inactive) and -65.6% (active); in experiment [16], 95% (inactive) and 4.78% (active).
With `Cn1c(=O)n(-c2ccc(C(C)(C)C#N)cc2)c2c3cc(-c4cnc5ccccc5c4)ccc3ncc21`, the growth in [1] was 2.04% (active) and -5.13% (active); in [2], 1.15% (active) and -10.2% (active); in experiment [3] it was 10.4% (inactive) and 19.4% (inactive); in experiment [4] it was -5.93% (active) and 0.981% (active); in [18], -28.9% (active) and -13% (active); in experiment [5], -12.3% (active) and -27.9% (active). The growth in experiment [6] was 13.7% (inactive) and -10.6% (active); in experiment [8] it was 1.89% (active) and -0.868% (active); in experiment [9], -12.2% (active) and -4.13% (active); in experiment [12], 8% (active) and 3.15% (active); in [13], 4.64% (active) and -3.88% (active); in [14], 16.8% (inactive) and 13% (inactive). In addition, the growth in [15] is 1.76% (active) and 7.09% (active); in experiment [16] it was 3.33% (active) and -9.75% (active).
With `N/C(=N\N=C\c1ccc2c(c1)OCO2)N/N=C\c1ccc2c(c1)OCO2`, the growth was -8.73% (active) in experiment [1]; 102% (inactive) and 95% (inactive) in experiment [2]; 122% (inactive) and 96.9% (inactive) in experiment [3]; 93.8% (inactive) in [4]; 118% (inactive) and 111% (inactive) in experiment [18]; 112% (inactive) and 96.8% (inactive) in [5]. Besides, the growth in experiment [6] was 126% (inactive) and 101% (inactive); in [7], 115% (inactive) and 92.5% (inactive); in [8], 101% (inactive) and 82.6% (inactive); in [9] it was 112% (inactive) and 107% (inactive); in [10] it was 95.6% (inactive) and 67.7% (inactive); in [11], 81.2% (inactive) and 65.5% (inactive). For the same compound, the growth is 101% (inactive) and 75.2% (inactive) in [12]; 97.6% (inactive) and 48.8% (inactive) in experiment [14]; 103% (inactive) and 86.1% (inactive) in experiment [15]; 93.5% (inactive) and 70.3% (inactive) in experiment [16].
For `Nc1ccn(C2OC(CO)C(O)C2O)c(=O)n1` (centres undefined), the growth was 14.8% (inactive) in experiment [1]; 40.1% (inactive) and 97.2% (inactive) and 101% (inactive) in experiment [2]; 99.9% (inactive) [middle of 4 runs] in experiment [4]; 50.9% (inactive) and 10.1% (inactive) and 106% (inactive) in experiment [5]; 55.5% (inactive) and 58.3% (inactive) and 101% (inactive) in [9].
As for `COC(=O)/C=C/c1cc(O)c2c(c1)C(C(=O)OC)C(c1ccc(O)c(O)c1)O2` (centres undefined), the growth in [17] is 36% (inactive) and 34.4% (inactive); in experiment [2], 13.3% (inactive) and 14.7% (inactive); in [3] it was 69.3% (inactive) and 54.7% (inactive); in experiment [4] it was 52.9% (inactive) and 43.8% (inactive); in experiment [18], 43.1% (inactive) and 29.2% (inactive); in experiment [5], 44.6% (inactive) and 38.3% (inactive). Moreover, the growth in experiment [6] was -1.91% (active) and 9.26% (active); in experiment [7], 33.2% (inactive) and 44.9% (inactive); in experiment [8], 18.3% (inactive) and 15.8% (inactive); in experiment [9], 84.7% (inactive) and 84.1% (inactive); in experiment [10] it was -2.3% (active) and -1.89% (active); in experiment [11] it was -37.6% (active) and -26% (active). The growth was 19.4% (inactive) and 29.6% (inactive) in [12]; 15.1% (inactive) and 13.7% (inactive) in [13]; 8.03% (active) and 7.89% (active) in experiment [14]; 27.8% (inactive) and 29.9% (inactive) in experiment [15]; 11.9% (inactive) and 11.7% (inactive) in experiment [16].
